aSyn 5UTR inh = MLPCN primary screen, SNCA 5' untranslated region; alpha-synuclein 5'UTR reporter, inhibitor activity; inhibition, % (tested at 7.5 µM); 300,000 tested, 0.82% active; AID 1813, 2009; in the data active = inhibition above about 60%;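 also: H4 neuroglioblastoma cells stably carrying SNCA 5'UTR luciferase fusion; 0% = DMSO wells and 100% = positive control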
TWEAK Fn14 block = inhibitors of TWEAK-Fn14 signaling, primary screen, luciferase reporter cells, uHTS; TWEAK-stimulated Fn14 reporter cells, luciferase luminescence, 8 h; inhibition, % at 10 µM; 360,000 tested, 2% active; AID 1159606, 2016; in the data active = inhibition above about 50%
C8 TRAIL sens = viability loss with TRAIL in NB7+C8 cells, primary screen, TRAIL sensitizer project, cell-based, ATPlite luminescence; inhibition (viability loss, TRAIL sensitization), % at 10 µM; 360,000 tested, 1% active;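 active = compounds causing at least 50% loss of cell viability in the single-dose screen, relative to plate controls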
TROY NFkB inh = inhibitors of TROY-driven NF-kB signaling, primary screen, Q293 LMP1-TROYcd cells, NF-kB luciferase, uHTS; AID 1347056, 2019; inhibition, % at 10 µM; 360,000 tested, 0.98% active; Q293 LMP1-TROYcd NF-kB luciferase reporter, 4 h;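 active = compounds whose plate-normalised and pattern-corrected inhibition of the luciferase reporter signal at the single screening dose is 50% or more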
HSP90 refold inh = HSP90 inhibitors, primary screen, cell lysate, luminescence; inhibition, % at 5.6 µM; Rabbit reticulocyte lysate, luciferase refolding luminescence, 3 h; 290,000 tested, 0.91% active;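 active = inhibition above the screen-wide mean plus 3 SD, computed separately per campaign, cut at about 16% in these data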;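 also: 0% = DMSO wells and 100% = 60 µM geldanamycin wells; inhibitors lower the luminescence because luciferase stays unfolded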
HIF-2a inh = HIF-2a reporter inhibitors, primary screen, luminescence, 786-0 RCC cells; 786-0 RCC cells HIF-2a reporter, luciferase luminescence, overnight; inhibition, % at 18.8 µM; 360,000 tested, 0.72% active;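 active = inhibition of the luminescence signal of 40% or more relative to plate controls, in a single-dose primary screen at 18.75 µM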
HSP90 inh confirm = HSP90 inhibitors, confirmation, cell lysate, luminescence. 2,300 tested, 64% active. shares compounds with HSP90 refold inh. rabbit reticulocyte lysate, luciferase refolding luminescence, 3 h. inhibition, % at 5.9 µM; in the data active = inhibition above about 18%;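 also: 0% = vehicle wells and 100% = reference inhibitor wells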
luciferase ctr = firefly luciferase inhibitors, HSP90 counter-screen, confirmation, artefact control for HSP90 inhibitor project, biochemical, luminescence, triplicate. shares compounds with HSP90 refold inh. purified native firefly luciferase. inhibition, % at 5.9 µM. 2,300 tested, 48% active;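 active = inhibition above the mean inhibition of all tested sample wells plus 3 SD, cut at about 10% in these data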;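 also: 0% = DMSO with luciferase and 100% = wells lacking luciferase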
Target sequence (P08659 whole entry, looked up): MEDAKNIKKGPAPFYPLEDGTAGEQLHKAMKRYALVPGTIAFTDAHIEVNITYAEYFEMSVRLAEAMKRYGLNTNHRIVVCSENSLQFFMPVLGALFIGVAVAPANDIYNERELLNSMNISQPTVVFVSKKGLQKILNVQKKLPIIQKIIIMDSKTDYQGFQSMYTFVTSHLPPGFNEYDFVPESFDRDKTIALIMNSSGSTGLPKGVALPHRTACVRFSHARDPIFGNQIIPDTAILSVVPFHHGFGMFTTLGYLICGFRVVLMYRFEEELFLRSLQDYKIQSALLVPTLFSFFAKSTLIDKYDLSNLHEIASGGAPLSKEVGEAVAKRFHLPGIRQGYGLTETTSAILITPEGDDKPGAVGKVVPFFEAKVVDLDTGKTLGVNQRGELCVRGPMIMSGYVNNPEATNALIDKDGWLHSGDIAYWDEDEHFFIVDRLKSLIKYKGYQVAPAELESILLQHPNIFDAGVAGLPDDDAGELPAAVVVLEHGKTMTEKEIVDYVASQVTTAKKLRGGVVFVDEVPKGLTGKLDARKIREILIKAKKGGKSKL
Numbers without * were called inactive; nt = not tested or not shown. Shown are actives, neighbours in structure and some others; about 3.9% of the full set was active somewhere.

SMILES	aSyn 5UTR inh	TWEAK Fn14 block	C8 TRAIL sens	TROY NFkB inh	HSP90 refold inh	HIF-2a inh	HSP90 inh confirm	luciferase ctr
COc1ccc(-c2cc(C(=O)O)c(C)o2)cc1OC	18	98*	-3	59*	76*	12	90*	65*
CN(C)C(=O)C[C@@H]1CC[C@@H](NC(=O)C2CCC2)[C@@H](CO)O1	nt	nt	1	nt	nt	13	nt	nt
O=C(Nc1ncc([N+](=O)[O-])s1)c1cccc([N+](=O)[O-])c1	32	93*	46	-14	16*	-40	60*	34*
O=C(Oc1ccc2ccccc2c1)C1CCC1	11	5	-4	11	37*	15	-3	-16
O=C(O)c1ccc(NC(=S)NC(=O)c2cncc(Br)c2)cc1	-6	-12	-7	47	51*	25	25*	-2
CCCCCc1c2c(cc(O)c1C(=O)O)OC(=O)c1cc(C(=O)CCCC)c(OC)cc1O2	nt	29	6	-11	nt	12	nt	nt
Cc1ccc(-n2[nH]c(=O)c(-c3ccccn3)c2C)cc1	97*	101*	61*	81*	70*	73*	81*	76*
CC(C)(C)C(=O)N1CCN(c2ncnc3scc(-c4ccccc4)c23)CC1	5	6	23	2	1	27	nt	nt
CCOC(=O)[C@]12CCCC=C1N(Cc1ccc(Cl)cc1Cl)C(=O)[C@H](CC(=O)NCc1ccc(OC)c(OC)c1)C2	nt	45	21	30	nt	-15	nt	nt
Cc1ccc(NC(=O)c2ccc(=O)[nH]n2)cc1S(=O)(=O)Nc1ccc(SC(F)F)cc1	nt	21	8	27	nt	19	nt	nt
Cc1nc2sc(-c3ccccc3)cc2c(=O)n1N	75*	94*	60*	61*	19*	13	77*	66*
N#Cc1ccc(C(=O)N2CCC3CC2c2cc(N4CCCCC4)ccc23)cc1 (stereo not drawn)	nt	-7	-2	7	nt	12	nt	nt
O=C1CCN(c2ccc([N+](=O)[O-])cc2F)CC1	-15	-2	-6	16	34*	8	-5	-8
Cc1oc(-c2ccc3c(c2)OCCO3)cc1C(=O)NC(CCC(=O)O)C(=O)O (stereo not drawn)	-47	12	-24	-2	64*	-97	77*	33*
O=C1NC(Cc2ccccc2)c2nc3ccc(Cl)cc3c(=O)n2-c2ncccc21 (stereo not drawn)	nt	-3	-4	3	nt	2	nt	nt
CC1(C(=O)NS(=O)(=O)c2ccc(Cl)cc2)CCN1C(=O)Cc1ccccc1Cl (stereo not drawn)	nt	-16	-4	-7	nt	13	nt	nt
Cc1ccsc1C(=O)N1CCCC1(C)C(=O)NCC(C)C (stereo not drawn)	nt	-6	-8	-11	nt	8	nt	nt
CC(C)CC(=O)Nc1nc2ccc(S(C)(=O)=O)cc2s1	-7	0	-2	-25	30*	-37	-1	-18
CC(C)N1CCC(C)(C(=O)Nc2cc(-c3ccccc3)nn2C)C1 (stereo not drawn)	nt	3	13	6	nt	-12	nt	nt
CCOc1ccc(NC(=O)Nc2ccccc2C(N)=O)cc1	-2	-41	1	-84	32*	2	42*	38*
[O-]/[N+](=C\c1ccco1)c1ccc(Cl)cc1	-164	-41	9	-50	42*	-226	82*	-35
CCCc1ccc(OCc2ccc(C(=O)O)o2)c(OC)c1	-94	16	-2	-55	81*	-6	82*	41*
COc1cc([N+](=O)[O-])cc(/C=N/NC(=O)C(O)(c2ccccc2)c2ccccc2)c1O	17	2	12	15	0	12	nt	nt
Cc1ccc(NC(=O)[C@@H]2O[C@H](CO)[C@@H](O)[C@H]2O)cc1C(F)(F)F	nt	-1	-10	0	nt	2	nt	nt
CCCc1ccc(OCc2ccc(C(=O)OC)o2)c(OC)c1	0	-35	-1	-40	24*	-65	30*	-21
SMILES	aSyn 5UTR inh	TWEAK Fn14 block	C8 TRAIL sens	TROY NFkB inh	HSP90 refold inh	HIF-2a inh	HSP90 inh confirm	luciferase ctr
Cc1ccc(S(=O)(=O)NC[C@H]2O[C@@H](n3ccc(N)nc3=O)[C@H](O)[C@@H]2O)s1	nt	4	-1	-2	nt	8	nt	nt
CC1CN(C=O)CC(C)N1CCN1C(C)CN(C=O)CC1C (stereo not drawn)	nt	4	-1	0	nt	6	nt	nt
O=C(c1ccc2noc(-c3ccccc3)c2c1)N1CCN(c2ccccc2)CC1	nt	-4	-6	-24	nt	-22	nt	nt
O=C(CCN1C(=O)c2ccccc2C1=O)Oc1ccc2ccccc2c1	-3	-3	-1	6	0	16	nt	nt
Cc1c(C(=O)O)cccc1-n1c(C)cc(/C=N/NC(=O)c2cc3ccccc3o2)c1C	-12	-10	7	-3	22*	-11	14	-11
COc1ccc(/C=C2\SC(=S)N(CCC(=O)Nc3ccc(C(=O)O)cc3)C2=O)cc1	-5	-40	17	-37	-4	8	nt	nt
COC(=O)C1=CN(c2ccc(Oc3ccccc3)cc2)C(N)=C(C#N)C1c1ccc(-c2ccccc2)cc1 (stereo not drawn)	nt	nt	0	nt	nt	-6	nt	nt
COc1cccc(-c2nc3nc(C)cc(C)n3c2NCc2ccccc2)c1	nt	-3	-14	-13	nt	-7	nt	nt
Cc1csc(NC(=O)c2cc3c(s2)CCCC3)n1	29	71*	78*	35	35*	-3	50*	50*
CC(=O)c1ccc(OCC(=O)N2CCCC2c2ccc3c(c2)OCCCO3)cc1 (stereo not drawn)	nt	-5	-15	5	nt	3	nt	nt
CC(C)c1ccc(/C=N/NC(=O)c2ccccn2)cc1	20	77*	81*	46	28*	-71	69*	63*
CCCc1sc(N/N=C/c2ccccn2)nc1-c1ccc(F)cc1	7	-20	5	-9	64*	-95	-2	-11
Cc1ccc(C(=O)CN2/C(=C(\O)c3ccccc3)C(=O)c3ccccc3S2(=O)=O)c(C)c1	16	2	28	37	40*	19	14	0
CC(C)(C)c1ccc(OCc2ccc(C(=O)Nc3cccnc3)o2)cc1	-170	18	39	32	26*	-215	23*	-6
CN(C)CCCN(C(=O)c1cc(-c2cccs2)nc2ccccc12)c1nc2c(F)cccc2s1	-3	-9	7	-33	1	8	nt	nt
COc1cccc(C(=O)Cn2c(NCCO)nc3ccccc32)c1	0	1	1	-9	2	6	nt	nt
NC(COCc1ccccc1)c1csc(NC(=O)Nc2cccc(C(F)(F)F)c2)n1 (stereo not drawn)	nt	-15	20	-1	nt	12	nt	nt
O=C1NC[C@H](Cc2ccc(O)cc2)N(C[C@@H]2CCCN2C[C@H](Cc2ccc(O)cc2)N2C[C@H](Cc3ccccc3)N(CCc3ccccc3)C(=O)C2=O)C1=O	nt	18	-2	-2	nt	8	nt	nt

Compound activity deposited in PubChem BioAssay by several laboratories.
